These results are taken from PubChem BioAssay (Tox21).

Structures are written as SMILES. “And” between values parts separate entries of the source, which are not always exact repeats. Identical values can stand only once. Results filed as inconclusive are left out. The source holds several records for some structures; these can differ, active in one and inactive in another. The source made the active and inactive calls. Unless noted, calls come from the whole dose curve.

Experiment [1] in a line: Nuclear factor erythroid 2-related factor 2/antioxidant responsive element (Nrf2/ARE) small molecule agonists: qHTS cell viability counter screen in human keratinocytes (AID 1919968; active = well fitted curve in the direction sought with a large enough effect in the repeat runs; an effect the other way counts as inactive or inconclusive; note: nearly all actives have a fitted effect of over 55% in size; note: potency is the fitted concentration of half-maximal effect). In short, it runs like this: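 Fluorescence read-out from CellTiter-Fluor after 1 h at 37 C. Wells held HaCaT-derived ARE-luciferase reporter cells (1,500/well) treated 23 h with DMSO-dissolved compounds. Run in the same wells as the luciferase agonist read.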

Experiment [2] in a line: Nuclear factor erythroid 2-related factor 2/antioxidant responsive element (Nrf2/ARE) small molecule agonists: luciferase reporter gene qHTS assay in human keratinocytes (AID 1919969). Note: nearly all actives have a fitted effect of over 35% in size. Note: potency is the fitted concentration of half-maximal effect. On the technique in general: A reporter such as luciferase makes a cellular process visible.
The target of experiment [3] is Gonadotropin-releasing hormone receptor (Homo sapiens) (UniProt P30968). Put plainly: Human gonadotropin-releasing hormone receptor (GnRHR) small molecule agonists, calcium flux assay in GnRHR-HEK293 cells (AID 1920063). Note: nearly all actives have a fitted effect of over 35% in size. In short, it runs like this:
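Calcium-dye fluorescence, Ex/Em=480/540, recorded every 1 sec over 3 min after compound addition to GnRHR-HEK293 cells. Cells had been seeded 18 hours earlier and dye-loaded for 1 hour at 37 C. Fifteen concentrations, triplicates.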
In general terms: Calcium flux is commonly read through the fluorescence of an indicator in the cells.

Experiment [4] addresses KiSS-1 receptor (Homo sapiens) (UniProt Q969F8). Put plainly: Human kisspeptin (KISS1R) small molecule agonists, calcium flux assay in KISS1R-HEK293 cells (AID 1920064; active = well fitted curve in the direction sought with a large enough effect in the repeat runs; an effect the other way counts as inactive or inconclusive). In short, it runs like this:
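Calcium flux read-out: kinetic fluorescence at Ex/Em=480/540, 1 s intervals over 3 min, after pin-tool compound addition to dye-loaded KISS1R-HEK293 cells. Fifteen concentrations, triplicates.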

A short description of experiment [5]: G protein-coupled receptor (GPCR) small molecule agonists, calcium flux assay: HEK293 wild type cell line counter screen (AID 1920065). In short, it runs like this: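 Agonist mode; 18 h seeding at 37 C, 1 h dye load at 37 C; compounds pinned from DMSO, ATP as positive control; kinetic fluorescence 480/540 nm, 3 min, 1 s reads; 15 concentrations, triplicate.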

The nature of experiment [6]: p53 small molecule agonists, cell-based qHTS assay with rat liver microsomes (AID 1963578). The procedure, abridged: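 Each plate received p53RE-bla cells, then compound, then rat liver microsomes and NADPH (both 0.5 mg/mL final). Plates were held 16 h at 37 C, and beta-lactamase activity was detected with LiveBLAzer over 2 h.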
A general note: In qHTS, concentration-response curves come from the screen itself.

Experiment [7] in a line: p53 small molecule agonists, cell-based qHTS assay with human liver microsomes: qHTS cell viability counter screen (AID 1963579). Note: nearly all actives have a fitted effect of over 45% in size. Note: potency is the fitted concentration of half-maximal effect. The procedure, abridged:
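Tox21 library compounds, delivered from DMSO stocks, were tested on p53RE-bla cells together with 0.5 mg/mL human liver microsomes and 0.5 mg/mL NADPH (final) over 16 h at 37 C; CellTiter-Glo luminescence served as the cytotoxicity measure.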

A short description of experiment [8]: p53 small molecule agonists, cell-based qHTS assay: qHTS cell viability counter screen (AID 1963581). Note: nearly all actives have a fitted effect of over 45% in size. In short, it runs like this: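 Cytotoxicity read-out: ATP-based luminescence (CellTiter-Glo, 30 min RT) measured in the same wells as the p53 reporter assay, HCT-116 p53RE-bla cells, 16 h compound exposure at 37 C.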
Experiment [9] in a line: p53 small molecule agonists, cell-based qHTS assay (AID 1963582; active = well fitted activation curve with a large enough effect in the signal ratio in the repeat runs, not every such curve was filed as active; the % refers to the signal ratio). In short, it runs like this: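 Fluorescence intensity read-out of a beta-lactamase reporter under a p53 response element. Cells were exposed to DMSO-dissolved compounds for 16 h at 37 C, then developed with FRET substrate for 2 h at RT.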
Experiment [10] concerns the target 5-hydroxytryptamine receptor 2A (Homo sapiens) (UniProt P28223). Put plainly: 5-hydroxytryptamine receptor 2A (HTR2A) small molecule antagonists, cell-based qHTS assay (AID 1963586). Note: nearly all actives have a fitted effect of over 45% in size. The procedure, abridged:
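CHO cells stably expressing human HTR2A were plated for 18 h at 37 C, then loaded with calcium dye for 1 h. Compounds were preincubated 5 min at room temperature before DOI (4 nM solution) was added. Kinetic fluorescence was read for 3 min.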

Experiment [11] shares this target. Put plainly: 5-hydroxytryptamine receptor 2A (HTR2A) small molecule agonists, cell-based qHTS assay (AID 1963587). Note: nearly all actives have a fitted effect of over 30% in size. In short, it runs like this: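 Kinetic calcium-flux fluorescence (2 min, 1 sec intervals) after compound addition in agonist mode. HTR2A-CHO cells were cultured 18 h, then dye-loaded 1 h at 37 C.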
The target of experiment [12] is Muscarinic acetylcholine receptor M1 (Homo sapiens) (UniProt P11229). Put plainly: Cholinergic receptor muscarinic 1 (CHRM1) small molecule antagonists, cell-based qHTS assay (AID 1963588). Note: nearly all actives have a fitted effect of over 40% in size. In short, it runs like this:
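Compounds were tested at 15 concentrations in three independent runs. Dye-loaded CHRM1-CHO cells were exposed 5 min at room temperature before stimulation by acetylcholine added at 50nM. Intracellular calcium was read kinetically on FDSS for 3 min.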

Experiment [13] in a line: cAMP Responsive Elements (CRE) small molecule agonists, cell-based qHTS assay (AID 1963590). The procedure, abridged: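 Beta-lactamase reporter readout: LiveBLAzer B/G FRET substrate, 2 h at room temperature, added after 3 h compound treatment of CRE-bla HEK 293T cells at 37 C/5% CO2.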
Experiment [14] is described as follows: cAMP Responsive Elements (CRE) small molecule antagonists, cell-based qHTS assay (AID 1963591; active = well fitted inhibition curve with a large enough effect in the signal ratio in the repeat runs, not every such curve was filed as active; the % refers to the signal ratio). In short, it runs like this:
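HEK293T CRE-bla; 18 h preincubation; compound pin-transfer; NKH477 0.25 uM final, 3 h, 37 C; LiveBLAzer FRET substrate 2 h RT.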

Experiment [15] concerns the target Beta-2 adrenergic receptor (Homo sapiens) (UniProt P07550). Put plainly: Adrenergic beta2 receptor (ADRB2) small molecule antagonists, cell-based qHTS assay (AID 1963592). Note: series mostly up to about 92 µM; nearly all actives have a fitted effect of over 50% in size. In short, it runs like this:
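Assay format: CHO-ADRB2 cells, 18-20hr seeding at 37C/5% CO2, then compound plus 1nM isoproterenol agonist mix for 0.5hr RT. Homogeneous time-resolved fluorescence cAMP detection after 1hr, expressed as 665/615 nm ratio.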

Experiment [16] addresses D(2) dopamine receptor (Homo sapiens) (UniProt P14416). Put plainly: Dopamine D2 receptor (DRD2) small molecule antagonists, cell-based qHTS assay (AID 1963595; active = well fitted inhibition curve with a large enough effect in the signal ratio in the repeat runs, with a control signal flat; the % refers to the signal ratio). The procedure, abridged: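 HEK293 cells stably expressing DRD2 were preincubated with 0.1 mM Ro20-1724, then with compound for 10 min at room temperature. Cells were stimulated with 200 nM NKH477 plus 12 nM quinpirole for 30 min, and cAMP was read by HTRF.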

Experiment [17] is described as follows: p53 small molecule agonists, cell-based qHTS assay with rat liver microsomes: qHTS cell viability counter screen (AID 1963580). Note: nearly all actives have a fitted effect of over 45% in size. Note: potency is the fitted concentration of half-maximal effect. In short, it runs like this: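 Rat liver microsome (0.5 mg/mL final) and NADPH (0.5 mg/mL final) co-incubation with compounds for 16 h at 37 C on HCT-116 p53RE-bla cells; cytotoxicity taken from intracellular ATP luminescence.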

The target in experiment [18] is Muscarinic acetylcholine receptor M1 (Homo sapiens) (UniProt P11229). Put plainly: Cholinergic receptor muscarinic 1 (CHRM1) small molecule agonists, cell-based qHTS assay (AID 1963589). Note: nearly all actives have a fitted effect of over 35% in size. The procedure, abridged:
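Calcium flux read-out: kinetic fluorescence at 1 sec intervals after pin-tool compound addition to dye-loaded CHRM1-CHO cells (human M1). Agonist mode; 15 concentrations tested in triplicate independent runs.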

In experiment [19] the target is Beta-2 adrenergic receptor (Homo sapiens) (UniProt P07550). Put plainly: Adrenergic beta2 receptor (ADRB2) small molecule agonists, cell-based qHTS assay (AID 1963593).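 Note: CHO cells stably overexpressing human ADRB2.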 In short, it runs like this:
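CHO cells stably over-expressing ADRB2 were plated overnight at 37C, then dosed with compounds plus a stimulation mix containing 100uM IBMX and 25uM Ro-20-1724 for 0.5hr at room temperature. cAMP was measured by HTRF competition, 1hr.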

Experiment [20] concerns the target D(2) dopamine receptor (Homo sapiens) (UniProt P14416). Put plainly: Dopamine D2 receptor (DRD2) small molecule agonists, cell-based qHTS assay (AID 1963594). Note: nearly all actives have a fitted effect of over 35% in size. The procedure, abridged:
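cAMP accumulation in DRD2-HEK293 cells measured by HTRF after 1 h detection; compounds added 10 min before NKH477 (200nM […]) forskolin-analogue stimulation, 30 min at room temperature, with Ro20-1724 present at 0.1 mM final.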

Chain of Beta-2 adrenergic receptor (Homo sapiens) (P07550 whole entry, looked up): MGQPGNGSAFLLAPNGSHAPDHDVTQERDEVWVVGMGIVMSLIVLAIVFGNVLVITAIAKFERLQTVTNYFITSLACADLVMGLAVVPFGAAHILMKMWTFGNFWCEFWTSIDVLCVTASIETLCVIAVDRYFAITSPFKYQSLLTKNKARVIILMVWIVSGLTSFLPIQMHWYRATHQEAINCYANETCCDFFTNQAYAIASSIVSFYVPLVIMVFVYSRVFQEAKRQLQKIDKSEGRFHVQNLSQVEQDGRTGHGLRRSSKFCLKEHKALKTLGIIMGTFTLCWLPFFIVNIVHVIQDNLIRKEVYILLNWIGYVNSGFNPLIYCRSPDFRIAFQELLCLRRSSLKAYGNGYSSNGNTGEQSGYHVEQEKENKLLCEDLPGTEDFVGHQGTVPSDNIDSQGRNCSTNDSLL
Chain of D(2) dopamine receptor (Homo sapiens) (P14416 whole entry, looked up): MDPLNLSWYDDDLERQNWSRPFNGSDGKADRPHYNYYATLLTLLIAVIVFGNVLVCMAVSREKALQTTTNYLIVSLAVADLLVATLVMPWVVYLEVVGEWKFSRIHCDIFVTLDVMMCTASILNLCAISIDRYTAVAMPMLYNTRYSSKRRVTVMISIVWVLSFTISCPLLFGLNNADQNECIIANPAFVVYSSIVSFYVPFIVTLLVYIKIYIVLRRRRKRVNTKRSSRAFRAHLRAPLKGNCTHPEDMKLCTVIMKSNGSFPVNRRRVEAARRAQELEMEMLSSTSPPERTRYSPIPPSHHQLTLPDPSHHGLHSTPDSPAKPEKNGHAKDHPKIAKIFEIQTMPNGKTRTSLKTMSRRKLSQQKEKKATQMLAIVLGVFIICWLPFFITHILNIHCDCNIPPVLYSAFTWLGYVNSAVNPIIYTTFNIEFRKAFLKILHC
Chain of Muscarinic acetylcholine receptor M1 (Homo sapiens) (P11229 whole entry, looked up): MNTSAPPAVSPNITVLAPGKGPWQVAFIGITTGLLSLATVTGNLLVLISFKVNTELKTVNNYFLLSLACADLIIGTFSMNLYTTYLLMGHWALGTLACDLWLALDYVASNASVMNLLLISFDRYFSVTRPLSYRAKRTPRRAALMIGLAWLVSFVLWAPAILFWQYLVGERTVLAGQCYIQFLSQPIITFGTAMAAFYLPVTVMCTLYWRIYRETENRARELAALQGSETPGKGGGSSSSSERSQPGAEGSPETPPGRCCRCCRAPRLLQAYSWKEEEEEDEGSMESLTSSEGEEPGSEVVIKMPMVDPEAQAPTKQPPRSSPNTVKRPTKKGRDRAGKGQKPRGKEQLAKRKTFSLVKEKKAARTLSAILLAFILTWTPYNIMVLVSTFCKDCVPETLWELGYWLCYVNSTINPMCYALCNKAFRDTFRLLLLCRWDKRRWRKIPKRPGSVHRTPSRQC
Chain of Gonadotropin-releasing hormone receptor (Homo sapiens) (P30968 whole entry, looked up): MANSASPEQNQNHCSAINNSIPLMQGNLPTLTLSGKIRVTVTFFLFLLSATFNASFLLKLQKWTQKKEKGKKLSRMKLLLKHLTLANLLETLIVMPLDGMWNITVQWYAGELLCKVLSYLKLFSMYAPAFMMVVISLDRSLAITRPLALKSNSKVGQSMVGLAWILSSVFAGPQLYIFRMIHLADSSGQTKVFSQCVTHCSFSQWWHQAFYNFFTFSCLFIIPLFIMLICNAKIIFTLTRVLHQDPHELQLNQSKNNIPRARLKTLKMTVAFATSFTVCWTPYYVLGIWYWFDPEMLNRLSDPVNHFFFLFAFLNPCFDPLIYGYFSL
Chain of 5-hydroxytryptamine receptor 2A (Homo sapiens) (P28223 whole entry, looked up): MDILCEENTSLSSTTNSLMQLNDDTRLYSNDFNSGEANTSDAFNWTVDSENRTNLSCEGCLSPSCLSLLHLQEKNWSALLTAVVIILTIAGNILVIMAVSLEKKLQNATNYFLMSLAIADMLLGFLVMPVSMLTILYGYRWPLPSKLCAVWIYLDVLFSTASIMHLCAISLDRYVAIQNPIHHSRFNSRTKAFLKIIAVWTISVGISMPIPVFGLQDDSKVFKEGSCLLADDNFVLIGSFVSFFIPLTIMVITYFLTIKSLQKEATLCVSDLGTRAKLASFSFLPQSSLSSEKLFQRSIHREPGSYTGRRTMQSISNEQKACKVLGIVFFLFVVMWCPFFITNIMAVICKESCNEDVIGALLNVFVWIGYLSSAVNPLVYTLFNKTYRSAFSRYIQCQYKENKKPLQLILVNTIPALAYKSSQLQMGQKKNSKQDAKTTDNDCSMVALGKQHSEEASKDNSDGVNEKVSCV
Chain of KiSS-1 receptor (Homo sapiens) (Q969F8 whole entry, looked up): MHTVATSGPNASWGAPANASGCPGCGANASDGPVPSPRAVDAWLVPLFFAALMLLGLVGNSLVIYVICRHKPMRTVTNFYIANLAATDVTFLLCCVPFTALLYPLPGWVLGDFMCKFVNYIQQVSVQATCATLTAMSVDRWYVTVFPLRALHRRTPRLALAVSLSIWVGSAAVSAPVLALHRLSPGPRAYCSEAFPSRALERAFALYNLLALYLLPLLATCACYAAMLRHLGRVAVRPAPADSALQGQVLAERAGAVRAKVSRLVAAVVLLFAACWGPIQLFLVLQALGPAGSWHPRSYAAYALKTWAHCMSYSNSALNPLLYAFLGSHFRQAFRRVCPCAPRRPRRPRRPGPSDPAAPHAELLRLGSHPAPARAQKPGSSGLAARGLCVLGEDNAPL

As for `CC(C)c1ccc(CO)cc1`, the Potency entry in [1], in [2], in experiment [3], in experiment [4], in experiment [5] and in experiment [6] was “inactive” in each case. The Potency result in experiment [7], in experiment [8], in experiment [9], in experiment [10], in experiment [11] and in experiment [12] was “inactive” each time. In addition, the Potency result in experiment [13], in [14], in experiment [15] and in experiment [16] was “inactive” throughout.
In the case of `Nc1ccc(N)cc1`, the Potency entry in [1], in [3], in experiment [4], in [5], in experiment [7] and in [17] was “inactive” in each case. The Potency entry in [8], in experiment [10], in experiment [11], in [12], in experiment [18] and in [13] was “inactive” throughout. Besides, the Potency result in [14], in experiment [15], in [19], in experiment [20] and in [16] was “inactive” throughout. For the same molecule, the Potency in experiment [2] was 61.1 µM (active) and 18.8 µM (active) and inactive.
For the molecule `CC[N+]1(C)CCCC1`, the Potency entry in experiment [1], in experiment [3], in experiment [4], in experiment [5], in experiment [17] and in experiment [8] was “inactive” in each case. The Potency result in experiment [10], in experiment [11], in [12], in experiment [18], in experiment [13] and in experiment [14] was “inactive” each time. In addition, the Potency entry in experiment [15], in experiment [19], in [20] and in experiment [16] was “inactive” throughout. In addition, the Potency in experiment [2] was 70.3 µM (active) and inactive; in experiment [7], 41.8 µM (active) and inactive.
In the case of `COS(=O)(=O)OC`, the Potency entry in experiment [1], in experiment [2], in experiment [3], in experiment [4], in experiment [5] and in experiment [6] was “inactive” throughout. In addition, the Potency entry in experiment [7], in experiment [17], in experiment [9], in [10], in [12] and in experiment [18] was “inactive” each time. Moreover, the Potency entry in [13], in [14], in [15], in experiment [19] and in experiment [16] was “inactive” each time.
For the molecule `O=C1C(Cl)=C(Cl)C(=O)C(Cl)=C1Cl`, the Potency in [1] is 27.2 µM (active) and 27.3 µM (active); in [2], 4.84 µM (active) and 9.69 µM (active); in experiment [7], 40.8 µM (active); in experiment [17], “inactive and 40.8 µM (active)”. Further, the Potency result in experiment [3], in [4], in experiment [5], in [8], in experiment [11] and in experiment [12] was “inactive” throughout. The Potency entry in [18], in [13] and in experiment [14] was “inactive” throughout.
In the case of `O=C(O)COc1cc(Cl)c(Cl)cc1Cl`, the Potency entry in experiment [1], in experiment [2], in experiment [3], in experiment [4], in experiment [5] and in experiment [7] was “inactive” each time. Further, the Potency entry in [17], in experiment [10], in experiment [11], in [12], in [15] and in experiment [20] was “inactive” in each case. The Potency entry in experiment [16] was “inactive”.
Regarding `CC1CC(=O)O1` (centres undefined), the Potency entry in experiment [1], in [2], in [3], in [4], in [5] and in [7] was “inactive” throughout. For the same molecule, the Potency result in experiment [17], in experiment [8], in experiment [10], in experiment [11], in experiment [12] and in experiment [13] was “inactive” throughout. Also, the Potency entry in experiment [14], in [15], in [19], in experiment [20] and in experiment [16] was “inactive” in each case.
As for `Cc1ccc([N+](=O)[O-])cc1C`, the Potency entry in experiment [1], in experiment [2], in experiment [3], in experiment [4], in [5] and in experiment [7] was “inactive” throughout. For the same molecule, the Potency result in experiment [17], in [10], in experiment [11], in experiment [12], in experiment [18] and in experiment [13] was “inactive” each time. The Potency entry in experiment [14], in [15], in experiment [19], in experiment [20] and in [16] was “inactive” throughout.
